Where “and” joins values, the source holds several entries; their conditions need not be identical. Identical values can stand only once. Among all 370,000 compounds or so, about 3,700 (1%) were called active.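 Rule for the calls: active = activation above the mean over all tested compounds plus 3 SD (cut at about 0.9% in these data); inactive = the rest.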 This excerpt belongs to a sample that is enriched for actives. A structure can be active in one record and inactive in another.

In the test the test system is Nuclear hormone receptor DAF-12 (Strongyloides stercoralis). The experiment in a line: ssDAF-12 driven luciferase reporter activation – cell-based, luminescence, HEK293, GRIP1 co-expression, lit1-tk-luc, primary screen (AID 652126).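 Note: 0% = DMSO-only wells and 100% = 3 µM delta7-dafachronic acid wells.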 The conditions noted are these: HEK293 ssDAF-12/GRIP1 lit1-tk-luc reporter, at 6.8 µM, stronger effect = higher value, % of 3 µM dafachronic acid response.
With `COc1ccc2c(C(C)c3ccc(N)cc3)cn(C)c2c1` (centres undefined), the activation was -0.41% (inactive).

Consider `Cc1ccc(SCCC(=O)NC(C(C)C)C(C)C)cc1`, for which the activation was -1.68% (inactive).

On to `O=C(CN1C(=O)C2C3C=CC(C3)C2C1=O)Nc1nc(-c2ccccn2)cs1` (centres undefined), for which the activation is 0.32% (inactive). Then `COC(=O)[C@]12C[C@H](CC(=O)NCc3ccccc3)C(=O)N(CCc3ccc(OC)c(OC)c3)C1=C[C@H](C(C)(C)C)O[C@@H]2C`, with -1.28% (inactive); and `CCCc1nc2c3ccccc3ccn2c1Cc1ccccc1C(F)(F)F`, with 1.29% (active); and `Cc1ccc(S(=O)(=O)N2[C@@H](c3ccccc3F)C(C(=O)O)=CC[C@H]2c2ccc(Cl)cc2)cc1`, with -1.05% (inactive). For the molecule `CN(C)/C=C1\C=C(c2ccccc2)OC1=O`, the activation is -0.4% (inactive). On to `COc1cccc(CSc2nnc(-c3cccnc3)n2Cc2ccccc2)c1`, for which the activation was -1.73% (inactive). On to `COC(=O)c1ccc(NC(=S)Nc2cccc(C)n2)cc1`, for which the activation is -0.35% (inactive).

In the case of `Cc1ccccc1NC(=O)Cn1nnc(-c2ccccc2F)n1`, the activation was -0.75% (inactive). For `Cc1ccc(NC(=O)CN2CCc3ccccc3C2)cc1C`, the activation is 1.3% (active). Turning to `Nn1c(SCC(=O)N2c3ccccc3Sc3ccccc32)nnc1-c1n[nH]c2c1CCC2`, the activation is -1.79% (inactive). In the case of `CCc1ccc(NC(=O)CC2C(=O)NCCN2C(=S)Nc2ccccc2)cc1` (centres undefined), the activation was -1.42% (inactive). In the case of `Cc1nnc(-c2ccc(Oc3ccc(C)c(C)c3)c([N+](=O)[O-])c2)o1`, the activation is -0.81% (inactive). As to `COc1ccc(Nc2cc(=O)n(-c3ccccc3)c3c2c(=O)n(C)c(=O)n3C)cc1`, the activation is -0.93% (inactive). With `CCC1CCc2c(sc(NC(C)=O)c2C#N)C1` (centres undefined), the activation was -1.82% (inactive). The same measure for `COc1ccc(C(=O)OCC(=O)NCC2CCCO2)cc1[N+](=O)[O-]` (centres undefined): -1.82% (inactive). As for `CC(C)(C)NC(=O)Cn1cnc2cc([N+](=O)[O-])ccc2c1=O`, the activation was -1.52% (inactive). Consider `c1ccc(-c2csc(N3CCc4ccccc4C3)n2)cc1`, for which the activation is 0.8% (inactive).

As for `COc1ccc(NC(=O)CC2C(=O)OCC3CCCCN32)cc1Cl` (centres undefined), the activation is -1.7% (inactive). Turning to `COC(=O)Cc1cc(=O)oc2c(C)c(O)ccc12`, the activation was -1% (inactive). Regarding `COc1ccccc1CNS(=O)(=O)c1cc(C(=O)NCc2ccccn2)c(Cl)cc1Cl`, the activation was -1.13% (inactive). As to `OC(c1ccccc1)c1nc(-c2cnc3ccccc3c2)cs1` (centres undefined), the activation is 1.25% (active).

`COc1ccc(Nc2nc(-c3ccccc3)cs2)cc1`: the activation is 4.09% (active). In the case of `Cc1cc(C)nc(NC(=S)N2CCN(c3ccc(C(F)(F)F)cn3)CC2)c1`, the activation is -1.63% (inactive). The same measure for `c1ccc(Nc2nc(-c3ccncc3)cs2)nc1`: 1.1% (active); for `O=C(NCc1cccs1)C1CCN(S(=O)(=O)c2ccccc2[N+](=O)[O-])CC1`: -1.16% (inactive); for `N#Cc1c(NC(=O)c2ccc(N3CCOCC3)c([N+](=O)[O-])c2)sc2c1CCCC2`: -1.7% (inactive). On to `Cc1ccc(NC(=O)N2CCC(O)(c3cccnc3)CC2)cc1`, for which the activation was -1.43% (inactive). Consider `CC1CCN(c2ccc(C(=O)O)cc2NS(=O)(=O)c2ccc(Br)s2)CC1`, for which the activation was -1.7% (inactive). The same measure for `O=C(NCCCc1ccccc1)c1cc(COc2c(F)cccc2F)on1`: -0.16% (inactive); for `O=c1c2c(nc3cc(-c4cccc(Cl)c4)[nH]n13)CCCC2`: 1.57% (active); for `Cc1ccccc1NC(=O)COC(=O)c1ccc(Sc2ncn[nH]2)c([N+](=O)[O-])c1`: -1.78% (inactive). With `O=C(Nc1ccc2sc3ccccc3c(=O)c2c1)c1ccccc1Cl`, the activation was 1.16% (active). Then `O=S(=O)(c1ccc2c(c1)OCCCO2)N1CCN(S(=O)(=O)c2c(F)cccc2F)CC1`, with -0.38% (inactive); and `COc1ccc(Cn2cc(CN3[C@@H](CC(C)C)COc4cc(Br)ccc4S3(=O)=O)nn2)cc1`, with -0.66% (inactive); and `C=CCN(C)CC#Cc1ccccc1`, with -0.95% (inactive).

As to `CC(=O)Nc1ccc(S(=O)(=O)NC(C)C(=O)OCC(=O)NC2CCCC2)cc1` (centres undefined), the activation was -0.65% (inactive). Consider `CC(=O)OC12CCCN(C1)/C(=C/c1ccncc1)C2` (centres undefined), for which the activation is -1.9% (inactive). Regarding `CN(CCO)c1cccc2c1S(=O)(=O)N(Cc1cn(Cc3ccc(C(F)(F)F)cc3)nn1)Cc1ccccc1O2`, the activation is -0.96% (inactive). The same measure for `COC(=O)[C@]1(C#N)CC(=O)N(CC2CCCCC2)[C@@H]1c1ccccc1`: 0.53% (inactive); for `O=S(=O)(Nc1ccc2nc(-c3ccco3)[nH]c2c1)c1ccccc1`: -0.88% (inactive); for `C[C@H]1[C@H](NC(=O)c2cccc(N(C)C)c2)CC[C@@]23CCCN2C(=O)CCC[C@@H]13`: -1.05% (inactive).

Consider `CC(C)CSc1nnc(-c2cccnc2)n1Cc1ccccc1`, for which the activation was -1.35% (inactive). The same measure for `COC(=O)C[C@@H]1CC[C@H]2[C@@H](COc3ccc(NS(=O)(=O)CC(F)(F)F)cc3C(=O)N2C)O1`: -1.22% (inactive); for `CCC(=O)Nc1ccc2nn(-c3ccc(F)cc3)nc2c1`: 1.14% (active). In the case of `Cn1c(SCC(=O)c2cccs2)nnc1-c1ccco1`, the activation is -0.1% (inactive).

Consider `CCn1c2ccccc2c2cc(NC(=O)CSc3nnc(-c4ccccc4)n3-c3ccc(C)cc3)ccc21`, for which the activation was -1.2% (inactive). In the case of `O=C(COc1ccc(-c2ccccc2)cc1)NN=C1CCCC1`, the activation was -1.61% (inactive). `Nn1c(SCC(=O)Nc2nccs2)nnc1-c1ccco1`: the activation is 0.9% (active).

For the molecule `Cc1cc(NC(=O)Nc2ccccc2[N+](=O)[O-])no1`, the activation is 0.25% (inactive). The same measure for `O=C(CSc1nc2ccccc2n1Cc1ccccc1)NNC(=S)Nc1ccccc1`: -1.45% (inactive). `CCCCN1CCN(C(=O)c2ccc3c(c2)NC(=O)C(C)(C)O3)CC1`: the activation was -1.34% (inactive).

Turning to `O=C(O)CC(Cc1ccccc1)C(=O)Nc1ccc([N+](=O)[O-])cc1` (centres undefined), the activation is -1.24% (inactive). Consider `COc1cccc(NC(=O)Nc2ccc(F)cc2)c1`, for which the activation is 1.74% (active).

Regarding `COc1ccc(/C=C(/NC(=O)c2ccco2)C(=O)Nc2ccc(C(C)=O)cc2)cc1`, the activation is -1.1% (inactive). Regarding `CC(c1ccccn1)N(C)C(=O)c1ccc2nc(Cc3cccc(Cl)c3)oc2c1` (centres undefined), the activation is 0.07% (inactive).

For the molecule `COc1ccc(/C=C/c2c(-c3cccc(C)c3)oc3ccc(-c4ccc5c(c4)OCO5)cc23)cc1`, the activation is -1.12% (inactive). Regarding `CCC(=O)N1CCC(C(N)=O)(N2CCCCC2)CC1`, the activation is -1.29% (inactive). On to `CCCCC(=O)N[C@@H]1CC[C@@]23CCCN2C(=O)CCC[C@H]3[C@H]1C`, for which the activation is -1.42% (inactive). `C=CCN1C(=O)[C@@H](CC(=O)NCCCCc2ccccc2)[C@]2(C(=O)OCC)CCCCC/C=C/12`: the activation was -1.06% (inactive). Then `c1coc(CCNc2ncnc3ccc(-c4ccc5c(c4)OCO5)cc23)c1`, with -0.09% (inactive); and `O=C(c1cc(-c2ccc(O)cc2)on1)N1CCOCC1`, with 1.22% (active).

For the molecule `O=C(CSc1nnc(-c2c[nH]c3ccccc23)o1)c1ccccc1`, the activation is -0.81% (inactive). As to `COc1ccc(C2CC=C(C(=O)O)C(c3ccccc3F)N2S(=O)(=O)c2ccc(C)cc2)cc1OC` (centres undefined), the activation was 1.37% (active). `Cc1ccc(S(=O)(=O)N2CCOCC2)cc1C(=O)OC1CCCCC1=O` (centres undefined): the activation was 1.21% (active).

For `Cc1cc(NC(=O)CSCC(=O)NC(C)c2ccccc2)no1` (centres undefined), the activation was -1.09% (inactive).

`CCOC(=O)N1CCN(C(=O)C[C@@H]2C(=O)N(CCc3ccc(Cl)cc3)C3=CCCC[C@]32C(=O)OCC)CC1`: the activation was -1.59% (inactive). Take `C=CCN1C(=O)[C@H](CC(=O)N2CCN(C(=O)OCC)CC2)[C@@]2(C(=O)OCC)CCCC=C12`: the activation is -0.45% (inactive). For `COc1cccc(NS(=O)(=O)c2ccc(-c3coc(C)n3)cc2)c1`, the activation was -0.73% (inactive). In the case of `CN(CCc1ccccc1)c1ccc([N+](=O)[O-])cn1`, the activation was -0.22% (inactive).

With `COC1=C[C@H](C(=O)NCCNC(C)=O)[C@H](C)[C@@H](c2ccccc2)CC1=O`, the activation is -1.26% (inactive). Turning to `COc1cccc(N2CCN(CC(=O)N(C)Cc3ccc(F)cc3)CC2)c1`, the activation was -1.79% (inactive). `Cc1ccc(-c2nc3ccccc3[nH]2)cc1N`: the activation was 2.5% (active). With `C/C(=N\NC(=O)c1cccnc1)c1ccc(-n2ccnc2)cc1`, the activation is -1.15% (inactive). With `O=C(O)C1CCN(c2ccc([N+](=O)[O-])cc2[N+](=O)[O-])CC1`, the activation is 1.84% (active).

With `COc1ccc(C#CCNCc2ccc(OC)cc2OC)cc1`, the activation was -1.38% (inactive). On to `C=CCn1c(SCC(=O)/C(C#N)=C(\C)N)nc2sc(C)c(C)c2c1=O`, for which the activation was -1.37% (inactive). For the molecule `CSc1ccc(C=Nn2c(-c3ccc(F)cc3)n[nH]c2=S)cc1`, the activation was -1.67% (inactive). Then `C=CCn1c(SCC(=O)NCC2CCCO2)nc2sc(C)c(C)c2c1=O` (centres undefined), with 2.74% (active); and `COc1ccc(C2CC(c3cccs3)=NN2c2nc(C)c(C(C)=O)s2)cc1OC` (centres undefined), with -0.94% (inactive); and `CCOc1ccc(-n2c(SCC(=O)Nc3cc(C)c(NC(=O)c4ccccc4)cc3OC)nnc2-c2cccs2)cc1`, with -1.35% (inactive).

With `CC(C)(C)c1ccc(CSc2nnc(-c3cccs3)o2)cc1`, the activation is -0.67% (inactive).

Regarding `COc1ccc(N2CCN(CCNS(=O)(=O)c3ccc([N+](=O)[O-])cc3)CC2)cc1`, the activation is -1.33% (inactive).

In the case of `C=C1C(C(C)C)N(C)C2=NC(c3ccccc3)CC(=O)N12` (centres undefined), the activation is -1.49% (inactive). For the molecule `OC(COc1ccc2ccccc2c1)CN1CCOCC1` (centres undefined), the activation is 0.96% (active) and -0.96% (inactive). Take `CCc1cc(C(c2ccccc2OC)N2CCOCC2)c(NC(=O)c2ccccc2)s1` (centres undefined): the activation is -1.1% (inactive). In the case of `Cc1cc(C)nc(Nc2n[nH]c(-c3ccccc3N)n2)n1`, the activation was 1.05% (active).

As to `COC(=O)C1CN(CC(C)C)CCS(=O)(=O)N1Cc1ccc(C)cc1` (centres undefined), the activation is -0.69% (inactive).

The values above are taken from PubChem BioAssay AID652126 (The Scripps Research Institute Molecular Screening Center, 2013).
